Source: PubChem BioAssay AID463195 (Sanford-Burnham Center for Chemical Genomics, 2010)
The whole screen tested about 330,000 compounds, of which about 4,600 (1.4%) were called active. This is one part of a sample in which actives are shown more often than they occur.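 How the source made its calls: active means inhibition of 40% or more at the single tested concentration; inactive means the rest.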

Experiment: growth inhibitors of isogenic TIM10 control yeast, primary screen, counter-screen for tim10-1 yeast inhibitor project, luminescence, uHTS (AID 463195);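 further: wild-type TIM10 isogenic control strain grown at permissive 25 °C; 0% = DMSO yeast wells and 100% = minimal medium wells without yeast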
Settings: S. cerevisiae TIM10 strain growth, BacTiter-Glo luminescence, 24 h; at 10 µM; active compounds read high

| Compound | inhibition |
| --- | --- |
| COc1ccccc1C(=O)Nc1nc2nc(-c3ccccc3)cc(=O)n2[nH]1 | -9.51% (inactive) |
| CN(c1ccc(OCC(=O)NC2=NCCS2)cc1)S(=O)(=O)c1ccc(F)cc1 | -18.2% (inactive) |
| O=C(OCCOCn1cc(Br)c(=O)[nH]c1=O)c1ccccc1 | -12.6% (inactive) |
| Cc1[nH]c2ccccc2c1C(=O)CSCC(=O)O | 13.1% (inactive) |
| O=C(Nc1cccc(-c2nc3ncccc3o2)c1)c1ccco1 | 12.8% (inactive) |
| O=C(O)CSc1ccc(S(=O)(=O)N2CCCC2)cn1 | 8.26% (inactive) |
| COc1ccc(-c2nnc(SCC(=O)NC3CCCCC3)o2)cc1OC | 3.73% (inactive) |
| Cc1ccc(S(=O)(=O)/N=C(/NC(=S)Nc2c(C)n(C)n(-c3ccccc3)c2=O)c2ccccc2)cc1 | 2.05% (inactive) |
| O=C(COC(=O)c1ccccc1Br)Nc1nnc(-c2ccccc2)o1 | -0.697% (inactive) |
| CCOC(=O)C(CCOc1cccc(CC)c1)C(=O)OCC | 9.43% (inactive) |
| COc1ccccc1CNS(=O)(=O)c1cc(C(=O)NCc2ccccn2)c(Cl)cc1Cl | 3.96% (inactive) |
| Cc1noc(C)c1NC(=O)Nc1cccc2c1O[C@H](CN(C)S(=O)(=O)c1c(C)noc1C)[C@@H](C)CN([C@H](C)CO)C2=O | 9.51% (inactive) |
| O=[N+]([O-])c1ccc(N2CCN(c3ccc(F)cc3)CC2)cn1 | 9.61% (inactive) |
| S=C(Nc1cccc(Cl)c1)Nc1ccc2c(c1)OCCO2 | 20.4% (inactive) |
| CC1CCC2CCCCC2N1C(=O)c1cc([N+](=O)[O-])cc([N+](=O)[O-])c1 (stereo not drawn) | 40.2% (active) |
| CN(C)CCN(C(=O)C1CCCCC1)c1nc2cc3c(cc2s1)OCO3 | 11.6% (inactive) |
| Cc1nn(C(=O)c2ccoc2C)c(N)c1-c1ccccc1 | -12.3% (inactive) |
| CC(C)CCn1c(=O)c2c(nc3n2CCCN3Cc2ccccc2)n(C)c1=O | 11.2% (inactive) |
| O=C(Nc1ccc(Cl)c(Cl)c1)N1CC=C(c2ccccc2)CC1 | 48.1% (active) |
| NC(=O)NC(=O)C(OC(=O)CCNS(=O)(=O)c1ccccc1)c1ccccc1 (stereo not drawn) | 14.9% (inactive) |
| COc1ccc(S(=O)(=O)NC(C)c2ccccc2)cc1C(=O)N1CCCCC1 (stereo not drawn) | 13.1% (inactive) |
| O=C(Nc1cccc(O)c1)c1ccc(C(=O)c2ccccc2)o1 | 30.4% (inactive) |
| O=c1ccc2cc(S(=O)(=O)Nc3ccccc3F)ccc2o1 | 4.92% (inactive) |
| COc1cc(Br)cc(/C=N/c2ncn[nH]2)c1O | 48.7% (active) |

| Compound | inhibition |
| --- | --- |
| O=C(N/N=C/c1c[nH]c2ccccc12)c1cc2ccccc2o1 | 49.3% (active) |
| Cc1ccc(SCCC(=O)Nc2cc(C)on2)cc1 | 4.66% (inactive) |
| Cc1ccc(Nc2nc(-c3ccc(O)cc3O)cs2)nc1 | 11.7% (inactive) |
| O=C(/C=C/c1ccc(N2CCOCC2)cc1)c1ccccc1 | 39.5% (inactive) |
| O=C(NC1(C(F)(F)F)NC(=O)N(C2CCCCC2)C1=O)c1ccco1 (stereo not drawn) | -5.03% (inactive) |
| C/C(=N\NC(=O)C(N)=O)c1ccc2c(c1)OCCO2 | 9.07% (inactive) |
| Cc1ccc(C(C)C)cc1OCC(=O)Nc1ccccc1N1CCCC1 | -2.85% (inactive) |
| COc1ccc(Nc2cc(C)nc(-n3nc(C)cc3C)n2)cc1 | 42.6% (active) |
| CCOc1ccc(/C(O)=C2\C(=O)C(=O)N(c3ccc(OC)cc3)C2c2ccccc2[N+](=O)[O-])cc1 (stereo not drawn) | 23.4% (inactive) |
| COc1ccc2[nH]cc(CCN3C(=O)c4ccc(C(=O)O)cc4C3=O)c2c1 | -1.99% (inactive) |
| CCSc1ccccc1C(=O)NCc1ccc(OC)cc1 | -1.39% (inactive) |
| CC(c1ccccc1)n1c(NCCCn2ccnc2)nc2c1c(=O)[nH]c(=O)n2C (stereo not drawn) | 1.78% (inactive) |
| COc1cccc(OCc2cc(C(=O)N3CCN(C(=O)c4ccco4)CC3)no2)c1 | 97.6% (active) |
| Oc1[nH]c2ccc(Br)cc2c1N=Nc1nn[nH]n1 | 6.35% (inactive) |
| CC1CCCN(CCOCCOc2ccccc2-c2ccccc2)C1 (stereo not drawn) | -0.424% (inactive) |
| Oc1ccc2ccc3cccc[n+]3c2c1 | -22.6% (inactive) |
| N/C(Cc1ccc([N+](=O)[O-])cc1)=N\OC(=O)COc1ccc2ccccc2c1 | 44.4% (active) |
| C[C@H]1CN([C@@H](C)CO)C(=O)Cc2cc(NS(C)(=O)=O)ccc2O[C@@H]1CN(C)CC1CC1 | -6.97% (inactive) |
| OC(CNCC1CCCO1)Cn1c2ccc(Br)cc2c2cc(Br)ccc21 (stereo not drawn) | 62.5% (active) |
| CCCCn1c(N)c(N(CCC(C)C)C(=O)c2ccc([N+](=O)[O-])o2)c(=O)[nH]c1=O | -3.66% (inactive) |
| C/C(=N/NC(=S)Nc1ccccc1)c1ccc2c(c1)OCO2 | 43.2% (active) |
| Cc1cc(C)cc(NC(=O)C(OC(=O)c2ccc(O)cc2)c2ccccc2)c1 (stereo not drawn) | 9.95% (inactive) |
| Cc1c(NC(=O)Nc2ccccc2Cl)sc(=S)n1C | 2.45% (inactive) |
| CCCOc1ccc(NC(=O)C2OC3OC(C)(C)OC3C3OC(C)(C)OC23)cc1 (stereo not drawn) | -2.42% (inactive) |

| Compound | inhibition |
| --- | --- |
| COc1ccc(S(=O)(=O)NCCc2cc3ccc(C)c(C)c3[nH]c2=O)cc1 | 5.58% (inactive) |
| CC(=O)Cc1nsc(NC(=O)c2ccc(COc3ccc(C)cc3)o2)n1 | 20.8% (inactive) |
| O=S(=O)(NC(=S)Nc1ccccc1)c1ccc(F)cc1 | -5.64% (inactive) |
| CNS(=O)(=O)c1ccc(NC(=O)C2CC(=O)N(c3ccc(Cl)cc3)C2)cc1 (stereo not drawn) | -1.17% (inactive) |
| COC(=O)c1sccc1NC(=O)CSc1ccccc1NS(=O)(=O)c1cc(Cl)ccc1Cl | 10% (inactive) |
| CCN(/N=C/c1ccccc1)c1cc(=O)n(C)c(=O)[nH]1 | 19.2% (inactive) |
| O=C(NOCc1ccccc1)c1cccc([N+](=O)[O-])c1 | 0.85% (inactive) |
| COc1ccc(Cl)cc1N(CC(=O)N1CCCCC1)S(C)(=O)=O | 1.46% (inactive) |
| O=C(Nc1ccc(Br)cn1)c1ccc([N+](=O)[O-])cc1Cl | 14.3% (inactive) |
| COc1cccc(OCC(O)CNC(=O)c2oc3c(C)c(C)ccc3c2C)c1 (stereo not drawn) | -2.72% (inactive) |
| COc1ccc(C(=O)Nc2ccccc2C(=O)N/N=C/c2ccc(O)c(OC)c2)cc1 | 93.2% (active) |
| O=[N+]([O-])c1ccccc1/C=N/n1c(COc2ccccc2)n[nH]c1=S | 17.8% (inactive) |
| COC(C[C@@H]1O[C@@H]1C(=O)[C@H](C)OCc1ccccc1)OC | -11% (inactive) |
| COC(=O)c1cccc(N2C(=O)C3C4C=CC(CC4)C3C2=O)c1 (stereo not drawn) | -2.62% (inactive) |
| COCCCN1C(=O)c2ccc(C(=O)OCC(=O)NCc3ccccc3OC)cc2C1=O | 2.82% (inactive) |
| Cc1ccc(Nc2nc(Cl)c(C=O)s2)cc1 | 41.1% (active) |
| Cc1ccc(S(=O)(=O)N(C)CC(=O)NCCc2c[nH]c3ccccc23)cc1 | -8.68% (inactive) |
| Cn1cc(CCC(=O)NC2CC2)c2ccccc21 | 4.31% (inactive) |
| C=CC[C@H](CC(=O)OC(C)(C)C)C(=O)OC[C@H]1CCCN1C(=O)[C@H](CC=C)CC(=O)N(CCO)Cc1ccccc1 | 4.94% (inactive) |
| COc1ccc(-c2oc3ncn(Cc4ccco4)c(=N)c3c2-c2ccc(OC)cc2)cc1 | 49% (active) |
| COc1cccc(NC(=S)N(CCc2c(C)[nH]c3ccccc23)Cc2ccco2)c1 | 15.9% (inactive) |
| O=C(COC(=O)c1ccccc1)c1ccc2c(c1)OCCO2 | 3.76% (inactive) |
| COc1ccc(NC(=O)COc2ccc(C(=O)c3ccc(F)cc3)cc2)cc1S(N)(=O)=O | 7.33% (inactive) |
| O=C(NCCc1c[nH]c2ccccc12)c1cccc(Br)c1 | 4.34% (inactive) |

| Compound | inhibition |
| --- | --- |
| COc1ccc(CNC(=O)/C(C#N)=C/c2cccc(OC)c2OC)cc1 | 70.4% (active) |
| CCOC(=O)c1cnc2ccc(F)cc2c1Nc1ccc2c(c1)OCCO2 | 37.4% (inactive) |
| O=C(O)CCCC(=O)N1N=C(c2ccco2)CC1c1ccco1 (stereo not drawn) | -11.4% (inactive) |
| Cc1cc(C)nc(SCc2ccccc2C#N)n1 | 14.7% (inactive) |
| CC(=O)N1CCN(CC(=O)Nc2ccc(C)c(F)c2)CC1 | -1.66% (inactive) |
| Cn1c(CC2Sc3ccccc3NC2=O)nnc1SCC(=O)c1ccc(Cl)cc1 (stereo not drawn) | 2.41% (inactive) |
| COc1ccccc1C(=O)CSc1cccc[n+]1[O-] | -4.59% (inactive) |
| CC(=O)c1ccc(OC(=O)N2CCOCC2)cc1 | 9.97% (inactive) |
| Cc1cc(C)n(-c2nc(SCC(=O)N3CCCC3)c3c4c(sc3n2)CCCC4)n1 | 47.4% (active) |
| O=C(O)c1cccc(NC(=S)N/N=C/c2c[nH]c3ccccc23)c1 | 11.4% (inactive) |
| COC(=O)Cc1ccc(NC(=S)NCc2ccc(Cl)cc2)cc1 | 28% (inactive) |
| CCCCC1S/C(=N/N=C/c2cccs2)NC1=O (stereo not drawn) | 5.03% (inactive) |
| COc1ccc(-n2cc(-c3ccccc3)c3c(=S)nc[nH]c32)cc1 | 33.8% (inactive) |
| COC(C[C@@H]1O[C@@H]1C(=O)[C@@H](C)OCc1ccccc1)OC | 3.69% (inactive) |
| CSc1ccccc1NC(=O)c1cc(C2CC2)on1 | 7.03% (inactive) |
| CS(=O)(=O)c1sc2nc(-c3ccccc3)cc(-c3ccccc3)c2c1N | 46.7% (active) |
| COc1ccc(C(=O)C[n+]2ccc(N)c(C)c2C)cc1 | -13.7% (inactive) |
| Cc1cc(C)cc(NC(=S)NCCc2c[nH]c3ccccc23)c1 | 40.6% (active) |
| COc1ccc(N2C(=O)CC(SC(C)C)C2=O)cc1 (stereo not drawn) | 5.36% (inactive) |
| Cc1nc(-c2ccc(Cl)cc2)sc1C(=O)CBr | 51.9% (active) |
| O=C(CCNC(=O)c1ccc(Br)cc1)Nc1cccc(S(=O)(=O)N2CCCCC2)c1 | -7.56% (inactive) |
